# DT40 TDP1 CPT = growth inhibition of DT40 Tdp1-/-;hTDP1 cells with camptothecin (screen for TDP1 inhibitors). 12% of 420,000 active. AID 686979. Potency, µM (highest dose often 46.2 µM), for inactives: at the highest dose activity change, negative = growth inhibition, hits mostly inhibitors. chicken DT40 Tdp1-/-;hTDP1 cells + 20 nM CPT, ATP luminescence, 48 h; further: potency means the concentration at half of the fitted maximal effect; nearly all actives have a fitted effect of over 55% in size
#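 Chicken DT40 Tdp1-/- cells complemented with human TDP1, 400 cells/well, exposed to compounds plus 20 nM camptothecin for at least 48 h at 37 C; viability read as ATP content by CellTiter-Glo luminescence.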
# ALOX12 inh = ALOX12 (human) lipoxygenase inhibition. purified 12hLO, xylenol orange hydroperoxide absorbance. Potency, µM (series often up to 108 µM), without a hit: at the highest dose activity change, negative = inhibition, actives largely listed as inhibitors. 1.1% of 580,000 active. AID 1671190; further: potency means the concentration at half of the fitted maximal effect
# Target sequence (P18054 whole entry, looked up): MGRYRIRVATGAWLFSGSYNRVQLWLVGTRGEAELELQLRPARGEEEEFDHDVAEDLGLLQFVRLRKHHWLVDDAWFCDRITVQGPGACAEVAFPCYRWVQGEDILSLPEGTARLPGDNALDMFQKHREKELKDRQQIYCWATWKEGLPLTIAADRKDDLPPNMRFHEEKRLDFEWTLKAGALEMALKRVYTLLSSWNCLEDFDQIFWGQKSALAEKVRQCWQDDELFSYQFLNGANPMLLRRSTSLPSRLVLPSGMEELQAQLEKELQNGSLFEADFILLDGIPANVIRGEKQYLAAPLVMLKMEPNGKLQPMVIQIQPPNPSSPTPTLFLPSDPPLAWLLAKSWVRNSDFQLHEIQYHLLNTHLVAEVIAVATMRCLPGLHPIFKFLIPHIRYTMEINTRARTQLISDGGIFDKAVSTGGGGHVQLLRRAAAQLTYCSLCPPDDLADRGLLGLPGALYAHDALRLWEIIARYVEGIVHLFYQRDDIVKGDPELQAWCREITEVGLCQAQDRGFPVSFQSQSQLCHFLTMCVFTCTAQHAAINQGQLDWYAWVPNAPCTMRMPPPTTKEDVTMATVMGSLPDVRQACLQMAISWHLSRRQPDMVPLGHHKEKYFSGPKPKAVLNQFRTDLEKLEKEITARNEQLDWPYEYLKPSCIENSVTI
#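 Hydroperoxide product was detected by ferrous iron/xylenol orange as the 573 to 405 nm absorbance ratio. Arachidonic acid at 40 uM (final) was turned over for 30 min at room temperature by 150 nM human 12hLO, pH 7.0 Hepes buffer, after 15 min compound preincubation.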
# IL1B secr inh = blocks inflammasome-driven IL-1 beta release. THP-1 LPS/ATP IL-1B secretion, AlphaLISA, 16 h; active compounds read low. activity change, % at 57.5 µM. 4.7% of 360,000 active; in the data active means activity change below about -50%; inconclusive means mostly about -30% to -49%
#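 THP-1 cells pretreated 1 hr with compounds (up to 57.5 uM final), then stimulated with LPS (250 ng/mL final) plus ATP (1.25 mM final); secreted IL-1B measured by AlphaLISA after 16 hr, decreased signal indicating inhibition.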
# DT40 TDP1 no CPT = qHTS for Inhibitors of human tyrosyl-DNA phosphodiesterase 1 (TDP1): qHTS in cells in absence of CPT; DT40 Tdp1-/- hTDP1 cells, no CPT, ATP luminescence, 48 h; Potency, µM (highest dose often 46.2 µM), without a hit: at the top dose activity change, negative = growth inhibition, most hits filed as inhibitors; 15% of 420,000 active; AID 686978, 2013; further: potency means the concentration at half of the fitted maximal effect; nearly all actives have a fitted effect of over 55% in size
#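 A cellular qHTS used chicken DT40 cells lacking endogenous Tdp1 but carrying stably transfected human TDP1. Compounds were applied without camptothecin, and cell growth kinetics were judged by ATP-dependent luminescence after ≥48 hr.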
# HT1080 IDH1KD tx = toxicity to HT-1080 IDH1 knockdown cells (counter line) | HT-1080 IDH1 knockdown viability, ATP luminescence, 48 h | Potency, µM (top dose mostly 46.1 µM), without a hit: at the top dose activity, negative = toxicity, usual class: cytotoxic | 2% of 360,000 active;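 further: potency means the concentration at half of the fitted maximal effect; 0% = DMSO wells and -100% = cell-free medium wells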
#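 Assay cells: HT-1080 with IDH1 knockdown, 750 per well, RPMI/5% FBS. Exposure: 48 h at 37 °C following 2 h pre-incubation. Read: CellTiter-Glo luminescence; fitted concentration-response, curve class assigned.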
# HT1080NT lethal = kills 2HG-producing HT-1080-NT fibrosarcoma cells | 1.6% of 360,000 active | Potency, µM (titrated, usually from 46.1 µM), for inactives: top-dose activity, negative = less viability, usual class: cytotoxic | AID 686970 | HT-1080-NT fibrosarcoma viability, CellTiter-Glo ATP luminescence, 48 h;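 further: NT is the 2HG producing partner of a matched IDH1 knockdown line; potency means the concentration at half of the fitted maximal effect; 0% = DMSO-treated cells and -100% = media-only wells without cells; nearly all actives have a fitted effect of over 55% in size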
#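 Toxicity toward the 2HG-producing NT line was scored as %Activity, normalised to DMSO and no-cell wells, from CellTiter-Glo luminescence after 48 hours' treatment.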
# The depositor's hits bear a star; ? = inconclusive; . = no result given; [ ] = another dose, or the depositor's remark. Shown is part of a subset that was picked to be rich in hits. Unless noted, the call rests on the fitted dose curve; in most records, active means well fitted curve in the direction sought with a large enough effect; inconclusive means small, poorly fitted or top-dose-only effect, or another doubt; inactive means no such curve, though single readings can be large; an effect the other way counts as inactive or inconclusive. Unless noted, on the % scale 0 is the no-effect control and ±100 the full control effect.
SMILES,DT40 TDP1 CPT,ALOX12 inh,IL1B secr inh,DT40 TDP1 no CPT,HT1080 IDH1KD tx,HT1080NT lethal
CCn1c(=O)n(CC)c2cc(Sc3ccccc3)c(NC(=O)c3ccccc3OC)cc21,.,-3%,.,.,.,.
CC(C)C1=NOC2(CCN(Cc3ccc(C(F)(F)F)cc3)C2)C1 (stereo not drawn),.,6%[6.33 µM],.,.,.,.
CCOc1ccc(OCC)c(Nc2nc3ccccc3c3nnc(C)n23)c1,1%,-13%,.,?,.,.
C=CCC(NCc1ccccc1)c1ccco1 (stereo not drawn),-5%,2%,3,-2%,0%,1%
O=C1COCCN1C1CCN(S(=O)(=O)c2cccc(C(F)(F)F)c2)CC1,.,0%[6.33 µM],.,.,.,.
COCCN=C1NN=C(c2ccc(NC(C)=O)cc2)CS1,-2%,-2%,54,-20%,-18%,-19%
Cc1ccc(C)c(NC(=O)Cn2nnc(C(=O)NCc3ccco3)c2N)c1,1.3µM*,-23%,13,1.2µM*,?,?
Cn1c(SCC(=O)Nc2cc(C(C)(C)C)nn2-c2ccccc2)nc2ccccc21,?,-7%,6,12µM*,-18%,-11%
COCCn1c(C)cc(C(=O)COc2nc3ccccc3nc2C)c1C,16µM*,-4%,-18,15µM*,-29%,-12%
CCc1cccc(NC(=O)CS(=O)Cc2nc(-c3ccc(C)cc3)oc2C)c1 (stereo not drawn),?,21%,9,16µM*,-9%,-5%
Cc1nn(CCCC(=O)N2CCN(c3ccc(F)cc3)CC2)c(C)c1[N+](=O)[O-],16µM*,-10%,-24,21µM*,-2%,-3%
O=C(CSc1ccc(Cl)cc1)c1cc2ccccc2oc1=O,.,7.1µM*,.,.,.,.
CN(C)C(=O)c1ccc(-c2cc(NC3CCCC3)nc3[nH]ccc23)o1,.,12%,.,.,.,.
COc1ccc(NC(=O)CSc2ccc(NC(C)=O)cc2)cc1S(=O)(=O)N1CCOCC1,-13%,-3%,-8,-4%,-5%,-5%
Cc1nn(C)c2c1c(C(F)(F)F)cc(=O)n2C(C)C(=O)NCCc1ccccc1 (stereo not drawn),0.18µM*,-6%,.,-83%,.,.
CC(C)c1ccc(Nc2ncnc3onc(-c4ccc(F)cc4)c23)cc1,18µM*,-5%,.,?,.,.
Cc1nn(Cc2ccc(Cl)c(Cl)c2)c(C)c1NC(=O)c1cc(-c2ccc3c(c2)OCO3)on1,18µM*,18%,-13,21µM*,?,?
Cc1ccc(C(c2nnnn2C2CCCC2)N2c3ccccc3CC2C)cc1 (stereo not drawn),?,-7%,1,18µM*,-10%,-6%
Cc1cc(C)c(NC(=O)C2CC=CCC2)c(C)c1 (stereo not drawn),.,-6%,.,.,.,.
CSc1ccc(C2CC(=O)N(c3cccc(C(F)(F)F)c3)C3=C2C(=O)OC3)cc1 (stereo not drawn),.,-4%,.,.,.,.
CCc1cccc(NS(=O)(=O)c2ccc3c(c2)CC(C)N3C(=O)C2CC2)c1 (stereo not drawn),6.5µM*,?,.,3.7µM*,.,.
CC(C)(O)CCc1cccc(C(=O)N2CCC(Nc3ncccn3)CC2)c1,.,10%,.,.,.,.
O=C(CSc1nnc(-c2cccnc2)o1)c1cc2ccccc2oc1=O,?,0%,15,?,2%[9.24 µM],3%
CSc1ccccc1CNC(=O)C1(C)CCCN1CC(C)C (stereo not drawn),26µM*,-5%,24,23µM*,-12%,3%
Cc1ccc2c(C(=O)N3CCCCCC3)cc(NC(=O)C3CCC3)cc2n1,.,24%,.,.,.,.
SMILES,DT40 TDP1 CPT,ALOX12 inh,IL1B secr inh,DT40 TDP1 no CPT,HT1080 IDH1KD tx,HT1080NT lethal
C(=N\n1c2ccccc2c2ccccc21)/c1ccccc1,?,32%,7,?,-5%,5%
CCCC(C)NC(=O)c1csc(CC)c1 (stereo not drawn),.,30%,.,.,.,.
Cc1nc2ccc(Cl)cc2cc1C(=O)Nc1ccc(C(N)=O)cc1,.,20%,.,.,.,.
CCC(=O)c1c(OCCC(C)C)ccc2c(C)cc(=O)oc12,.,-4%,.,.,.,.
O=C(NNc1ccc([N+](=O)[O-])cc1)Nc1ccccc1,1%,?,-5,?,-6%,-4%
CCCCn1nnnc1C(c1cc2ccccc2o1)N(Cc1ccccc1)Cc1ccccc1 (stereo not drawn),?,-17%,21,18µM*,6%,-1%
COC(=O)CC(NC(=O)CCc1cc(OC)ccc1OC)c1cccs1 (stereo not drawn),.,-2%,.,.,.,.
Cc1c(Cl)cccc1-c1ccc(C(=O)Nc2ccc(F)cc2)o1,12µM*,-13%,.,9.2µM*,.,.
CC(C)CC(NC(=O)C1CCCCC1)C(=O)NCCc1ccccc1 (stereo not drawn),.,-60%,.,.,.,.
CN(C)S(=O)(=O)c1ccc(NC(=O)CN2CCN(C(c3ccccc3)c3ccccc3)CC2)cc1,?,6%,11,21µM*,-4%,-5%
COc1ccccc1NC(=O)c1cc2ccc3cccnc3c2[nH]1,3.7µM*,-7%,.,26µM*,.,.
CNC(=O)N1CCC(C2CCN(C(=O)NCc3ccc(F)cc3)C2)CC1 (stereo not drawn),.,1%,.,.,.,.
CCOC(=O)c1cnc2c(C)c(Cl)ccc2c1NCCc1ccc(OC)c(OC)c1,?,-28%,.,16µM*,.,.
Cc1ccc2[nH]c(-c3ccccc3)cc2c1,.,-21%,.,.,.,.
Cc1nnc(SCC(=O)N2c3ccccc3C(C)(c3ccccc3)CC2(C)C)s1 (stereo not drawn),16µM*,8%,-76*,12µM*,-11%,-18%
NNc1nc(-c2ccccc2)nc2sc3c(c12)CCCC3,?,-20%,-15,21µM*,-11%,-18%
